Several values for one entry are separate records, joined by “and”; a condition that tells them apart may be missing. Equal entries are not always repeated. Screen size: about 1,300 compounds; about 1,000 (77%) were called active. Roughly 7% stayed inconclusive and do not appear here. The set was probably picked from earlier hits. This is one part of the list. Values without a mark were called inactive. The call rests on the fitted dose curve; in most records, active means well fitted inhibition curve with a large enough effect; inconclusive means small, poorly fitted or top-dose-only effect; inactive means no such curve, though single readings can be large or run the other way.
On the % scale 0 is the no-effect control and ±100 the full control effect; potency means the concentration at half of the fitted maximal effect.

This assay can be described thus: qHTS of small molecules that selectively kill Giardia lamblia: Hit Validation.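 Further: viability measured as ATP content by luminescence so killing lowers signal; trophozoites exposed to compounds for 48 h anaerobically at 37 °C; nearly all actives have a fitted effect of over 65% in size.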 Conditions: Giardia lamblia trophozoite viability, dose-response; series mostly up to 38.3 µM; activity change, negative = killing: at the top concentration. Put shortly: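 Giardia lamblia trophozoites (100 cells/well) were incubated with compounds for 48 h at 37 deg C under anaerobic conditions. Viability was read as ATP content by one-step luminescence after 15-30 min at room temperature.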
Background: Quantitative high-throughput screening tests each substance at several concentrations.
Regarding `O=C(Cc1ccc(Cl)cc1)Nc1ncc([N+](=O)[O-])s1`, the Potency is 818 nM (active). Consider `CCN(CC)CC(=O)c1c(C)n(C)c2ccc(OC)cc12`, for which the “activity change, negative = killing” value is 0.629%. `CC(C)Cn1c(=S)[nH]c2cc(C(=O)NCc3ccccc3F)ccc2c1=O`: the “activity change, negative = killing” value is 2.52%. Regarding `COc1ccc(N2CCCC2)c(NC(=O)c2ccc([N+](=O)[O-])o2)c1`, the Potency is 516 nM (active). In the case of `COc1ccc(C(=O)c2c3ccccc3[n+]([O-])n2CCCN)cc1`, the Potency was 1.03 µM (active) and 3.26 µM (active). For the compound `O=C(Nc1cccc(NC(=O)c2ccc([N+](=O)[O-])o2)c1)c1ccco1`, the Potency was 729 nM (active). In the case of `Cc1ccc(S(=O)(=O)CC(=O)Nc2ccc(F)c(F)c2F)cc1`, the “activity change, negative = killing” value is 1.71%.

`CCC(C(=O)OC)n1c(-c2ccccc2)nc2ccccc2c1=O` (centres undefined): the “activity change, negative = killing” value was 1.17%.

For `O=C(/C=C/c1ccc([N+](=O)[O-])cc1)Nc1ncc([N+](=O)[O-])s1`, the Potency is 650 nM (active). The same measure, in the same setting: for `CC(=O)NC(Cc1ccccc1)C(=O)NC1CCN(c2ncccc2[N+](=O)[O-])CC1` (centres undefined) the value was 1630 nM (active); for `CCc1ccccc1NC(=O)CSc1ccsc1[N+](=O)[O-]`, 2310 nM (active). The same measure, in the same setting: to `O=C1c2ccccc2C(=O)C1c1ccncc1` belongs 7290 nM (active). For the compound `O=C(COc1ccccc1)N=C1SC2CS(=O)(=O)CC2N1c1ccccc1F` (centres undefined), the “activity change, negative = killing” value was -32%. The same measure, in the same setting: for `Cc1cccc(NC(=O)N2CCN(Cc3ccc4c(c3)OCO4)CC2)c1C` the value was -17.8%.

For `COC(=O)[C@@]12CCCCN1[C@H](c1ccc(-c3ccc(C(C)=O)cc3)cc1)[C@@H]1C(=O)N(C)C(=O)[C@@H]12`, the “activity change, negative = killing” value is -23.9%.

For `O=[N+]([O-])c1ccc2c3n([n+]([O-])c2c1)CCN=C3c1ccc(Cl)cc1`, the Potency is 4100 nM (active). For `CSC1SCC2C(=O)N(C)C(C(C)C)C(=O)OCC(NC(=O)c3cnc4ccccc4n3)C(=O)NC(C)C(=O)N(C)C1C(=O)N(C)C(C(C)C)C(=O)OCC(NC(=O)c1cnc3ccccc3n1)C(=O)NC(C)C(=O)N2C` (centres undefined), the Potency is 206 nM (active). Regarding `CC(C)C[C@H](NC(=O)c1[nH]cnc1C(=O)N[C@H](C)c1ccccc1)C(=O)OCc1ccccc1`, the “activity change, negative = killing” value was -11.2%. As to `COCCn1c(C)cc(/C=C2/SC(=O)N(C(C)C(=O)OC)C2=O)c1C` (centres undefined), the Potency was 5790 nM (active). On the same count and under the same terms, to `COc1ccc2cc3cc(C(=O)Nc4ccccc4N4CCN(C)CC4)oc3nc2c1` belongs 2050 nM (active); to `Cc1cccc(-n2nc([N+](=O)[O-])c(=NCc3cccnc3)n2O)c1`, 4100 nM (active); to `Cc1cc2ncn(/N=C/c3ccc([N+](=O)[O-])s3)c2cc1C`, 1300 nM (active). `COc1ccc(-c2nn(-c3ccccc3)cc2C(=O)N/N=C/c2ccc([N+](=O)[O-])o2)cc1`: the Potency is 516 nM (active).

As for `NC(=S)N/N=C1\c2ccccc2-c2c(C(=O)O)cccc21`, the “activity change, negative = killing” value is -2.7%. Take `N/C(=N\O)c1ccc([N+](=O)[O-])s1`: the Potency was 2900 nM (active). The same measure, in the same setting: to `COc1ccc(-n2nc([N+](=O)[O-])c(=NCc3cccnc3)n2O)cc1` belongs 2590 nM (active). Turning to `CCN1C[C@@H]2[C@@H]3C(=O)N(Cc4ccccc4)C(=O)[C@@H]3[C@](C)(C1=O)N2C(=O)c1ccccc1`, the “activity change, negative = killing” value was -13.9%.

As to `CC(=O)N1CCN(c2ccc(S(C)(=O)=O)cc2[N+](=O)[O-])CC1`, the Potency was 1030 nM (active). As to `CC(=O)NC(Cc1ccccc1F)C(=O)NC1CCN(c2ncccc2[N+](=O)[O-])CC1` (centres undefined), the Potency was 2310 nM (active). The same measure, in the same setting: for `CCCn1c(NC(=O)c2ccc([N+](=O)[O-])o2)nc2ccccc21` the value was 1300 nM (active); for `C=CCn1c(C)cc(C(=O)COc2ccc(C)nc2[N+](=O)[O-])c1C`, 460 nM (active). Same read-out and setting: to `O=C(Nc1ccc2[nH]ccc2c1)c1ccccc1` belongs 2050 nM (active). As for `Cc1cnc([N+](=O)[O-])n1CCOC(=O)NC(=O)c1ccccc1Cl`, the Potency is 1160 nM (active). In the case of `Cc1cc(C)c2sc(NC(=O)c3ccc([N+](=O)[O-])o3)nc2c1`, the Potency is 1160 nM (active). `Cc1ccc(C(=O)c2c3ccc([N+](=O)[O-])cc3[n+]([O-])n2CCC(N)=O)cc1`: the Potency is 6500 nM (active). The same measure, in the same setting: for `Cc1ccc(C(=O)c2c3ccc([N+](=O)[O-])cc3[n+]([O-])n2CCCN)cc1` the value was 4600 nM (active). Still for that read-out and setting: to `CCNc1ccc(N=Nc2c(C)n(C)n(-c3ccccc3)c2=O)cc1` belongs 729 nM (active); to `COc1ccc2c3n([n+]([O-])c2c1)CCN=C3c1cc(Cl)c(N)c(Cl)c1`, 183 nM (active). On to `O=C(Cn1cnc2c(OCc3ccccc3)ncnc21)NCCCc1ccccc1`, for which the “activity change, negative = killing” value is -15%.

As for `O=C(N/N=C/c1cc2c(cc1[N+](=O)[O-])OCO2)c1ccccn1`, the Potency was 7290 nM (active). Turning to `c1ccc(CCNc2ncnc3nc[nH]c23)cc1`, the “activity change, negative = killing” value is -21%.

For the compound `CC1CC(C)C(=NNC(N)=O)C(C(O)CC2CCC(=O)NC2=O)C1` (centres undefined), the Potency is 163 nM (active). `CCCc1ccc(-c2cc(C(=O)N/N=C/c3ccc([N+](=O)[O-])o3)c3ccccc3n2)cc1`: the Potency was 1630 nM (active).

For `O=C(NC12CC3CC(CC(C3)C1)C2)c1ccc([N+](=O)[O-])o1`, the Potency is 1030 nM (active). Same read-out and setting: to `Cc1ccc(S(=O)(=O)CC(=O)Nc2ncc([N+](=O)[O-])s2)cc1` belongs 579 nM (active); to `O=[N+]([O-])c1ccc(/C=N/Nc2nc(N3CCCC3)nc(N3CCCC3)n2)o1`, 2050 nM (active).

Turning to `O=C(Nc1ccccc1Cl)c1ccc([N+](=O)[O-])o1`, the Potency was 1300 nM (active). As for `O=C(NCC1CCCO1)c1ccc([N+](=O)[O-])o1` (centres undefined), the Potency was 1160 nM (active). Turning to `Nc1nc(Cl)nc2c1ncn2C1CC(O)C(CO)O1` (centres undefined), the Potency is 115 nM (active). On the same count and under the same terms, for `COc1ccc2cc(-c3cc(C(=O)OCC(=O)Nc4c(C)n(C)n(-c5ccccc5)c4=O)c4ccccc4n3)ccc2c1` the value was 410 nM (active); for `COc1ccc(-n2nc([N+](=O)[O-])c(=NCCc3cccc(C)c3)n2O)cc1`, 1300 nM (active); for `Cc1nonc1OCCn1c([N+](=O)[O-])cnc1C`, 1160 nM (active).

In the case of `O=[N+]([O-])c1nn(-c2ccccc2)[n+]([O-])c1N1CCN(c2ccccc2)CC1`, the Potency was 1300 nM (active). For the compound `COc1ccc(C(=O)COC(=O)c2ccccc2NS(=O)(=O)c2ccc(O)c([N+](=O)[O-])c2)cc1`, the Potency is 1450 nM (active). For the compound `CCn1cc(C(=O)NCCC(C)C)c(=O)c2cc(F)c(N3CCN(C(=O)c4ccco4)CC3)cc21`, the “activity change, negative = killing” value is -21.5%. On to `CC(=O)c1c(COC(=O)c2ccccc2Cl)nc2ccccc2[n+]1[O-]`, for which the Potency was 14500 nM (active). The same measure, in the same setting: for `CC(Oc1ccccc1)C(=O)Nc1nnc(S(=O)(=O)N2CCCCCC2)s1` (centres undefined) the value was 5160 nM (active).

As for `Cc1ccc(C(=O)c2c3ccc([N+](=O)[O-])cc3[n+]([O-])n2CCCC(N)=O)cc1`, the Potency was 3650 nM (active). As for `COc1ccc(OCc2nnc3n2N=C(c2ccc(OC)cc2)CS3)cc1`, the “activity change, negative = killing” value was -24.4%. On to `C(=C\c1cnc2ccccc2n1)/c1ccc2c(c1)OCO2`, for which the Potency is 2310 nM (active). The same measure, in the same setting: to `O=C(NNC(=O)c1ccc([N+](=O)[O-])o1)c1ccccc1` belongs 516 nM (active); to `NCCCn1c(C(=O)c2ccc(Cl)cc2)c2ccc(C(F)(F)F)cc2[n+]1[O-]`, 410 nM (active). As for `COc1ccc(-n2nc([N+](=O)[O-])c(=NCCCN3CCCC3=O)n2O)cc1`, the Potency was 2050 nM (active). On the same count and under the same terms, for `Cc1ccc(NCC(=O)N/N=C\c2ccc([N+](=O)[O-])o2)cc1` the value was 650 nM (active); for `CCOC(=O)c1nnn(-c2ccc([N+](=O)[O-])cc2[N+](=O)[O-])c1C`, 8180 nM (active); for `O=[N+]([O-])c1cn(-c2nc(-c3ccco3)cc(C(F)(F)F)n2)cn1`, 2590 nM (active). In the case of `O=[N+]([O-])c1ccc(N2CCN(Cc3ccc([N+](=O)[O-])o3)CC2)cc1`, the Potency is 516 nM (active). Take `CC1(C)[N+]([O-])=C2C(=[N+]([O-])C1(C)C)c1ccccc1/C2=N\O`: the Potency was 1630 nM (active). The same measure, in the same setting: to `C(=C\c1nc2ccccc2s1)/c1ccc2c(c1)OCO2` belongs 2310 nM (active). On the same count and under the same terms, to `O=C(Nc1nnc(SCC(=O)N2CCOCC2)s1)c1ccccc1Cl` belongs 5790 nM (active).

With `CC(=O)CSc1ccc(-c2nc3ccccc3[nH]2)cn1`, the Potency is 1450 nM (active).

On to `COc1ccccc1NC(=O)c1ccc([N+](=O)[O-])o1`, for which the Potency was 1450 nM (active).

Turning to `CCOC(=O)CN1C(=O)S/C(=C/c2cccc([N+](=O)[O-])c2O)C1=O`, the Potency is 2310 nM (active). In the case of `Cc1ccc(CN=c2c([N+](=O)[O-])nn(-c3cccc(C)c3)n2O)cc1`, the Potency was 18300 nM (active).

Consider `Fc1cc2[nH]cnc2cc1Cl`, for which the “activity change, negative = killing” value was -8.27%.

For `COc1cc(/C=C/c2onc(C)c2[N+](=O)[O-])cc(OC)c1OC`, the Potency was 2050 nM (active). On to `Cc1cnc([N+](=O)[O-])n1CCOC(=O)NC(=O)c1c(F)cccc1F`, for which the Potency was 1300 nM (active). In the case of `Cc1ccc(-n2nc3c(N4CCC(C(=O)NCc5cccc(F)c5)CC4)nnc(C)c3c2C)cc1`, the “activity change, negative = killing” value is -12.7%.

In the case of `O=C(COc1ccc(Cl)cc1)Nc1ncc([N+](=O)[O-])s1`, the Potency is 410 nM (active). Same read-out and setting: to `Clc1ccc(CSc2nc3ccncc3[nH]2)cc1` belongs 579 nM (active). On to `Cc1ccc(C(=O)N/N=C/c2ccc([N+](=O)[O-])s2)cc1`, for which the Potency is 1030 nM (active). On the same count and under the same terms, to `COc1cc(N=Nc2c(C)n(C)n(-c3ccccc3)c2=O)ccc1N` belongs 2310 nM (active). As for `O=C(Nc1ncccn1)c1ccc([N+](=O)[O-])o1`, the Potency was 1300 nM (active). `COc1cc(C2Nc3ccccc3C(=O)N2c2ccc3c(c2)OCCO3)ccc1OCC(C)C` (centres undefined): the Potency was 3260 nM (active). The same measure, in the same setting: to `O=C1OC(CN(Cc2ccccc2)Cc2ccccc2)CN1N=Cc1ccc([N+](=O)[O-])o1` (centres undefined) belongs 650 nM (active). Still for that read-out and setting: for `O=c1c([N+](=O)[O-])cccn1Cc1ccccc1Cl` the value was 4100 nM (active). With `Cc1ccc(-c2c(C(=O)N/N=C/C3CC=CCC3)nnn2-c2nonc2N)cc1` (centres undefined), the “activity change, negative = killing” value is -19.1%. For `Cc1onc(-c2ccccc2)c1C(=O)N/N=C/c1ccc([N+](=O)[O-])c(O)c1`, the Potency was 3260 nM (active). On the same count and under the same terms, to `O=C(N/N=C\c1ccc(O)c([N+](=O)[O-])c1)C1COc2ccccc2O1` (centres undefined) belongs 5160 nM (active). Same read-out and setting: to `Cc1oc2cc([N+](=O)[O-])c(O)c([N+](=O)[O-])c2c1C(=O)c1ccc(Br)cc1` belongs 2310 nM (active); to `O=[N+]([O-])c1cccn2cc(-c3ccc(Br)cc3)nc12`, 729 nM (active); to `Cc1ccc2nccnc2c1`, 1300 nM (active). In the case of `CCCCCCSc1ccc([C@H]2N[C@@](Cc3ccccc3)(C(=O)OC)[C@H]3C(=O)N(C)C(=O)[C@@H]23)cc1`, the “activity change, negative = killing” value is -9.35%.

For the compound `Cc1noc(/C=C/c2cccnc2)c1[N+](=O)[O-]`, the Potency was 8180 nM (active).

The record behind these values is PubChem BioAssay AID588397 (National Center for Advancing Translational Sciences (NCATS), 2011).
